# Data as given in publication PMC5700166.
# Positions count from the first letter of the chain named.
# Assays:
# Test in all cases: protein-binding microarray (PBM); PBM: ~300 nM protein, 6 mM HEPES pH 7.8, 80 mM KCl, 0.5 mM EDTA, 0.5 mM EGTA, 6% glycerol, 35 ng/ul poly-dIdC, 1% milk, 1 h, room temperature; Ap Aiptasia and Nv Nematostella (sea anemones) / Co Capsaspora / Aq Amphimedon (sponge) / Dm Drosophila / Hu human; RHD is the Rel homology domain; high values mean tight binding
# Conditions in all cases: dsDNA, one strand shown
# [1] = biological target: T1, GST-Ap-NF-kB RHD (Exaiptasia pallida (Aiptasia), UniProt A0A913YAJ5 2-422)
# T1 sequence: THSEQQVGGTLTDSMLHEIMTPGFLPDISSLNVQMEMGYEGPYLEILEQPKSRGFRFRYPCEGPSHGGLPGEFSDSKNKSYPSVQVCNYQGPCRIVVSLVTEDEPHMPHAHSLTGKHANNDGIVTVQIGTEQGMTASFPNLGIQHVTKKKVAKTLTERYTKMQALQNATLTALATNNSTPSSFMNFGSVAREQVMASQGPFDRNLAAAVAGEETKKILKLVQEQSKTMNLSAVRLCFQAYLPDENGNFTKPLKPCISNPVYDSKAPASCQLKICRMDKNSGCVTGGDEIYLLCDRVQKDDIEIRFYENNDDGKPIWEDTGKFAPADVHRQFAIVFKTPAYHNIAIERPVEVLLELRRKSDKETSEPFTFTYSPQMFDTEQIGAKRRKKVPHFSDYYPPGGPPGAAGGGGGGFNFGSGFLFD
# [2] = biological target: T2, GST-Nv-NF-kB (Cys allele) (Nematostella vectensis, UniProt E5G601 2-411)
# T2 sequence: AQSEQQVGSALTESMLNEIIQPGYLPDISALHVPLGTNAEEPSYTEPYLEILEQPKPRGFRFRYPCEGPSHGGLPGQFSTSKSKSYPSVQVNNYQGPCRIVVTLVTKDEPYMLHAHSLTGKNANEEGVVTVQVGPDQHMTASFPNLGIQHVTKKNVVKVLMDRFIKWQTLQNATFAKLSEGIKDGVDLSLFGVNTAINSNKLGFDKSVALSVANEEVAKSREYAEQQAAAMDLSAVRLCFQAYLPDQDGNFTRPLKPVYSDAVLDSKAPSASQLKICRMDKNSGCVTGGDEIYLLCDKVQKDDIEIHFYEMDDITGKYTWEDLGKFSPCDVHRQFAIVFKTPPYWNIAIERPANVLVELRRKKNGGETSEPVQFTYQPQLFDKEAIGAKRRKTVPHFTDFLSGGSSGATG
# [3] = biological target: T3, GST-Nv-NF-kB (Ser allele) (Nematostella vectensis, UniProt A7UNT2 2-411)
# T3 sequence: T2 sequence with Q21R, C66S, S207N, E215Q, V217A, E225K, A268E, D399E
# [4] = biological target: T4, GST-Co-NF-kB (Capsaspora owczarzaki, UniProt F1ARL5 200-546)
# T4 sequence: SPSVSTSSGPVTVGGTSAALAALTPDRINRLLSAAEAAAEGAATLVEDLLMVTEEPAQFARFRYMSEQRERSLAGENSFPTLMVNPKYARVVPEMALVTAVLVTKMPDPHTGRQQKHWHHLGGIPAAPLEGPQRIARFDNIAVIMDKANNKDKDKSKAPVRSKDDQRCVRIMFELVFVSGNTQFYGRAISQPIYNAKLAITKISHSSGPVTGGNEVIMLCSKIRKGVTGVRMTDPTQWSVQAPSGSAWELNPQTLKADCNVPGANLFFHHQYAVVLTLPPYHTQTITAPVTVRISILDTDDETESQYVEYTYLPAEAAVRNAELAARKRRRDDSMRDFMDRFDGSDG
# [5] = biological target: T5, GST-Dm-Relish (Drosophila melanogaster, UniProt Q94527 99-473)
# T5 sequence: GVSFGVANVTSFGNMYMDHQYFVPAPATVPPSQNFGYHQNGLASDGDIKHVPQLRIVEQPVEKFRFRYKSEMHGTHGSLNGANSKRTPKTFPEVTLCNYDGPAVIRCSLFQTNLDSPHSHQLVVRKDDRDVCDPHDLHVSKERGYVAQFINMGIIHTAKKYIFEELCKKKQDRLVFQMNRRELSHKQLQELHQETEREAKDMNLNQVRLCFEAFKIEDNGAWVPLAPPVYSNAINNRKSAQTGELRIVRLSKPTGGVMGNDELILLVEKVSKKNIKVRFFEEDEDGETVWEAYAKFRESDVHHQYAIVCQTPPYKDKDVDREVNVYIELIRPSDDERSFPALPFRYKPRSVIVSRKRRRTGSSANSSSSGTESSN
# [6] = biological target: T6, GST-Aq-NF-kB (Amphimedon queenslandica, UniProt A9Y5G7 2-389)
# T6 sequence: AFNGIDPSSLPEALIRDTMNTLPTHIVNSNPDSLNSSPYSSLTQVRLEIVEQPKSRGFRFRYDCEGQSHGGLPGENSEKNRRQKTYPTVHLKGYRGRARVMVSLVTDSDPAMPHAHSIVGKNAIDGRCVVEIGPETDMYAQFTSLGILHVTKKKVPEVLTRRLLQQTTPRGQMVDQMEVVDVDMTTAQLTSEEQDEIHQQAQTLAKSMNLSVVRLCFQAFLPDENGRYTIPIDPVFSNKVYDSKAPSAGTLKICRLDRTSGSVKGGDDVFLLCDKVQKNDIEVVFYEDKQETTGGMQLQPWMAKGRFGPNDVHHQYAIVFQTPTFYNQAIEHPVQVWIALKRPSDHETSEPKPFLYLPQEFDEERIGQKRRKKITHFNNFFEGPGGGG
# [7] = biological target: GST-Hu-p50 (Homo sapiens, UniProt P19838 7-356)
# Sequence of GST-Hu-p50 (P19838 7-356): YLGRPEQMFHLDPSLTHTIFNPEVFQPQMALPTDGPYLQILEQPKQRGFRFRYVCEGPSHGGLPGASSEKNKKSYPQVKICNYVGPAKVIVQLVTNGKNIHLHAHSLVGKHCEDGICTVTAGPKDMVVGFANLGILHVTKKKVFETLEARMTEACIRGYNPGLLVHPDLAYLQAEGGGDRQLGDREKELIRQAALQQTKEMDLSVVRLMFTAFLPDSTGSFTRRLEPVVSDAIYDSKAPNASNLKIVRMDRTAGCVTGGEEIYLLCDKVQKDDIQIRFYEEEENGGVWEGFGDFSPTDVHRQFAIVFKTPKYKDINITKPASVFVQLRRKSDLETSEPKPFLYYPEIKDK
Sequence,binding signal [1],binding signal [2],binding signal [3],binding signal [4],binding signal [5],binding signal [6],binding signal [7]
CCGATTAACATCAGGGCGCCCCCTGATGTTAATCGGGTCTTGATTCGCTTGACGCTGCTG,6.07 z-score,4.59 z-score,3.38 z-score,1.95 z-score,5.55 z-score,7.98 z-score,4.97 z-score
CCGATTAACATCACCCTTTCCCCTGATGTTAATCGGGTCTTGATTCGCTTGACGCTGCTG,4.99 z-score,5.19 z-score,7.16 z-score,5.72 z-score,1.82 z-score,4.33 z-score,3.91 z-score
CCGATTAACATCAGGGGAACCCCTGATGTTAATCGGGTCTTGATTCGCTTGACGCTGCTG,12.5 z-score,11.6 z-score,11.2 z-score,6.69 z-score,10.5 z-score,10.7 z-score,7.08 z-score
CCGATTAACATCAAAAATCTCCCTGATGTTAATCGGGTCTTGATTCGCTTGACGCTGCTG,3.7 z-score,6.51 z-score,6.86 z-score,3.4 z-score,2.94 z-score,6.14 z-score,4.72 z-score
CCGATTAACATCAATCTTCCCCCTGATGTTAATCGGGTCTTGATTCGCTTGACGCTGCTG,5.77 z-score,6.99 z-score,7.73 z-score,9.37 z-score,4.07 z-score,6.23 z-score,6.3 z-score
CCGATTAACATCAAAATAACCCCTGATGTTAATCGGGTCTTGATTCGCTTGACGCTGCTG,6.69 z-score,5.59 z-score,5.3 z-score,3.27 z-score,4.93 z-score,5.19 z-score,5.2 z-score
CCGATTAACATCAAAATTACCCATGATGTTAATCGGGTCTTGATTCGCTTGACGCTGCTG,2.8 z-score,4.69 z-score,4.25 z-score,2.84 z-score,4.11 z-score,4.84 z-score,4.15 z-score
CCGATTAACATCAGGGGAGACCCTGATGTTAATCGGGTCTTGATTCGCTTGACGCTGCTG,6.47 z-score,4.51 z-score,4.3 z-score,3.35 z-score,6.91 z-score,6.37 z-score,3.38 z-score
CCGATTAACATCAACCATTCCCCTGATGTTAATCGGGTCTTGATTCGCTTGACGCTGCTG,5.66 z-score,6.61 z-score,7.06 z-score,4.68 z-score,1.96 z-score,4.45 z-score,4.88 z-score
CCGATTAACATCAAGAAATCCCCTGATGTTAATCGGGTCTTGATTCGCTTGACGCTGCTG,9.62 z-score,11.5 z-score,12.5 z-score,4.27 z-score,9.61 z-score,7.7 z-score,7.69 z-score
CCGATTAACATCAATCTTTCCCCTGATGTTAATCGGGTCTTGATTCGCTTGACGCTGCTG,5.5 z-score,7.61 z-score,8.93 z-score,8.32 z-score,3.33 z-score,5.91 z-score,5.41 z-score
CCGATTAACATCAGGGGGAGAACTGATGTTAATCGGGTCTTGATTCGCTTGACGCTGCTG,6.04 z-score,5.02 z-score,6.45 z-score,7.22 z-score,6.51 z-score,4.8 z-score,5.85 z-score
